The panel holds about 83,000 compounds, 20% with a hit somewhere; the sample as a whole holds those more often.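 Values shown are percent growth following 48 h exposure of cells in 96-well plates to a single concentration of compound; below 10 was considered active.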 Unmarked numbers belong to inactive results. Activity calls are given as the source filed them.
The compounds below were run on MDA-MB-468 breast (assay: NCI-60 one-dose screen, 48 h (100 = growth as untreated, 0 = no growth, -100 = all killed)). Details: 10 µM unless noted.
Work on `O=C(Nc1cccc(Cl)c1)c1cc(N=Nc2ccc([N+](=O)[O-])cc2Cl)ccc1O` yielded a growth of 67.8%.
With `O=C1c2cc(S(=O)(=O)O)ccc2C(=O)c2c1cccc2[N+](=O)[O-]` the growth was 114%.
`CCCCCCCC(C)NCCO` (stereo not given) showed a growth of 104%.
With `CCCCCCCCCCCCCC` the growth was 110%.
`O=C(O)C1(C(=O)O)CCC1.[NH2-].[NH2-].[Pt+2]` showed a growth of 106%.
`CCOc1ccc2nc(C)cc(Nc3ccc(Br)cc3)c2c1` gave a growth of 100%.
With `O=C1CCc2c(sc3[nH]c(=S)n(Cc4ccccc4)c(=O)c23)C1` the growth was -3.67% (active).
`Cc1cnc(/C=N\NC(N)=S)c2cccc(N)c12` was tested, and the growth was -27.7% (active).
`Cc1sc(N=Nc2ccc(N(C)C)cc2)[n+]([O-])c1C` gave a growth of 75.2%.
In the case of `CC[C@]12C=CCN3CC[C@@]4(c5cc([C@H]6CCC(=O)N6)c(OC)cc5N(C)[C@H]4[C@@](O)(C(=O)OC)[C@@H]1OC(C)=O)[C@@H]32`, the growth is reported as 110% [2.5 µM].
`Cc1cc(Nc2ccc(F)cc2)nc(N2CCN(c3ccnc4cc(Cl)ccc34)CC2)n1` was tested, and the growth was 17.6%.
In the case of `Cn1cc(-c2nonc2-c2cn(C)c3ccccc23)c2ccccc21`, the growth is reported as 30.3%.
`COc1cccc(-c2cn3nc(-c4cn(C)c5ccccc45)sc3n2)c1` gave a growth of 103%.
In the case of `Cc1cc[c-]cc1.Fc1c[c-]c(-c2ccccn2)c(F)c1.[Pt+2].c1ccc(P(C[PH+](c2ccccc2)c2ccccc2)c2ccccc2)cc1`, the growth is reported as -2.46% (active).
`Cn1c(-c2ccccc2)cc(=O)cc1-c1ccccc1` was tested, and the growth was 68.7%.
